# Compound activity deposited in PubChem by several laboratories.
# In the library only some 4.3% were active in any assay of this set; here they are far more common.
# SMARCA2 act: increases SMARCA2 function in MMTV reporter cells | MG213 cells, MMTV-luciferase reporter, dexamethasone, overnight | activation, % at 9.1 µM | actives 1% (n = 370,000); in the data active = activation above about 7.8%
# esBAF inh: inhibitors of esBAF chromatin remodeling in mouse ES cells; Bmi1-luciferase knock-in reporter, 24 h; 100% = twice the neutral-well signal; actives 2% (n = 350,000); reporter increase, % at 12.5 µM; AID 602393; in the data active = activation above about 40%;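 also: a rise in the Bmi1 reporter signal indicates esBAF inhibition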
# FGF22 binding: shifts melting point of recombinant human FGF22; activity (Tm shift, normalised), % at 9.99 µM; recombinant FGF22 thermal shift, SYPRO orange fluorescence; percent of sucrose octasulfate shift, DMSO zero; actives 1.5% (n = 340,000); AID 651658;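 active = mean Tm shift, scaled 0 neutral to 100 positive control, at about 1.3% or above, every replicate too, limit read from the data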
# Wnt bcat act: Wnt/beta-catenin pathway activation | actives 1.2% (n = 300,000) | AID 743398 | Wnt/beta-catenin reporter cell assay, activator, plate reader | activation, % at 9.35 µM; in the data active = activation above about 30%, passing the limit was not always enough
# MITF TRPM1 HTS: increases MITF-driven TRPM1 promoter luciferase signal | SK-MEL-5 TRPM1-promoter luciferase, 24 h; % of positive control, neutral wells = 0 | activation, % at 12.5 µM | actives 0.75% (n = 300,000) | AID 588334;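 active = mean activation of at least 80% with every replicate also reaching 80%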
# MLL AF4-AF9 inh: inhibitors of human MLL-AF4/AF9 interaction | P42568 | AlphaScreen, biotin-AF4 peptide binding to FLAG-AF9 | inhibition, % at 10 µM | actives 0.47% (n = 350,000) | AID 651704;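 active = every replicate reaching a set inhibition limit, whatever the replicate mean, cut at about 25% in these data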
# Target sequence (P42568 whole entry, looked up): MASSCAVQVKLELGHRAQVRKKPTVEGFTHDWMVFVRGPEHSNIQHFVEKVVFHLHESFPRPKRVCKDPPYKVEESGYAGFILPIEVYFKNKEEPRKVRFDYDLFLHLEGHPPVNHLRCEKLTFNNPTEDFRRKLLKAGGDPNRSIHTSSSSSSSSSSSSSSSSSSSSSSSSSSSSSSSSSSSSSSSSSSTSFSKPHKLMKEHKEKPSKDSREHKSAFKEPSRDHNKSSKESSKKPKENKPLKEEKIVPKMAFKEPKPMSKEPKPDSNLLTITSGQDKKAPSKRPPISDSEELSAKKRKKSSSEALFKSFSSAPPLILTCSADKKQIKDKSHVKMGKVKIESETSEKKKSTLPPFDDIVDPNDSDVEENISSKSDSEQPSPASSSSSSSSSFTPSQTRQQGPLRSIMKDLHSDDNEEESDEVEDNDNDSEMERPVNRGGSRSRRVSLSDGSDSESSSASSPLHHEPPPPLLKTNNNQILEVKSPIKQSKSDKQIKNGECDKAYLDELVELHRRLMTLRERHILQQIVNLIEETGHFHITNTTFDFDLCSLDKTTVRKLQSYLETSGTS
# A number is an active result; n = inactive; u = inconclusive; x = no result given.
SMILES,SMARCA2 act,esBAF inh,FGF22 binding,Wnt bcat act,MITF TRPM1 HTS,MLL AF4-AF9 inh
O=C(C[C@H]1CC[C@@H]2NC[C@@H](O)COC[C@H]2O1)NC1Cc2ccccc2C1,x,n,n,x,x,n
COC1=C[C@H](C(=O)NCc2ccc(Br)cc2)[C@H](C)[C@@H](c2ccccc2)CC1=O,n,x,x,x,x,x
CCN(CC)S(=O)(=O)c1ccc(Nc2ccc(-c3ccc4c(c3)OCCO4)nn2)cc1,8.6,x,x,n,n,x
OC(Cc1nc2ccccc2[nH]1)c1ccccc1Cl (stereo unspecified),n,54.9,n,n,n,n
CCS(=O)(=O)N[C@@H]1C=C[C@@H](CC(=O)NCc2ccc(F)cc2)O[C@H]1CO,x,n,n,x,x,n
CO[C@H]1CN(C)C(=O)c2cc(NC(=O)NC(C)C)ccc2OC[C@@H](C)N(Cc2cncnc2)C[C@@H]1C,x,n,x,x,x,x
Cc1sc(NC(=S)NC(=O)c2ccco2)c(C(N)=O)c1C,n,48.6,n,n,n,n
COc1ccc(N(C)S(=O)(=O)c2cccc(C(=O)Nc3ccc(OC)nc3)c2)cc1,n,x,n,n,x,n
COc1ccc2nc3oc(C(=O)N4CC(C)CC(C)C4)cc3cc2c1 (stereo unspecified),x,n,x,x,n,x
O=C(C[C@H]1CC[C@@H]2[C@H](COC[C@@H](O)CN2Cc2ccc(Cl)cc2)O1)NCc1cccc(F)c1,x,n,n,x,x,x
O=C(Nc1ccc(Br)cc1)NC1CCCCCCC1,n,x,n,47,u,n
NNC(=O)c1cc2ccccc2[nH]1,n,x,n,n,n,n
Cc1ccc(CC(=O)c2ccc(Cl)cc2)cc1,n,u,n,n,92,n
O=S(=O)(c1ccc(Cl)c(NC(=S)Nc2cccc(O)c2)c1)N1CCOCC1,n,x,1.7,n,n,n
C[C@@H]1CN([C@H](C)CO)C(=O)Cc2cc(NC(=O)CCCCCC(=O)Nc3ccccc3N)ccc2O[C@H]1CN(C)C(=O)Nc1ccc2c(c1)OCO2,x,n,n,x,x,n
Cc1ccc(OCC(=O)Nc2ccc(S(=O)(=O)NC3=NCCCCC3)cc2)cc1,n,n,n,n,x,n
COc1ccc(-c2nnc(SCc3ccccc3F)o2)cc1OC,n,66,x,x,n,x
Cc1ccccc1Nc1nc2ccccc2s1,n,x,x,x,n,x
Cc1ccc(CN2CCN(C3CCCC3)C(CCO)C2)s1 (stereo unspecified),n,n,n,31,n,n
CC(=O)N(C)C[C@@H]1Oc2ncc(C3=CCCC3)cc2C(=O)N([C@H](C)CO)C[C@@H]1C,x,n,n,x,x,n
CCOc1ccc(CCNC(=O)COC(=O)c2cccc(S(=O)(=O)N(C)C)c2)cc1OCC,n,n,n,n,n,n
O=C(CN1CCOCC1)N1CC2(C1)[C@H](c1ccccc1)[C@H](CO)N2Cc1ccc(F)cc1,x,x,n,x,x,n
C[C@H](CO)N1C[C@H](C)[C@@H](CN(C)Cc2ccc(-c3ccccc3)cc2)Oc2ccc(N(C)C)cc2C1=O,x,n,n,x,x,29
C[C@@H]1CN([C@H](C)CO)C(=O)c2cc(Br)cnc2O[C@@H]1CN(C)Cc1ccccc1,x,n,n,x,x,n
C[C@H](CO)N1C[C@H](C)[C@@H](CN(C)Cc2ccc(C(=O)O)cc2)Oc2c(NC(=O)c3cnccn3)cccc2C1=O,x,n,n,x,x,n
SMILES,SMARCA2 act,esBAF inh,FGF22 binding,Wnt bcat act,MITF TRPM1 HTS,MLL AF4-AF9 inh
CC(C)CNC(=O)c1cc([N+](=O)[O-])ccc1N1CCCCC1,n,n,43,n,n,n
CCCN1CCN(CCCNC(=O)c2cc3c(=O)oc4ccc(C)cc4c3s2)CC1,n,n,n,n,n,n
NC(=O)CSc1nccn1Cc1ccc2c(c1)OCO2,n,x,n,n,n,n
Nc1ccc(-c2nnn(Cc3ccccc3)n2)cc1,n,n,n,n,x,n
O=C(OCc1ccccc1)N1CCC2CC1c1ccc(N3CCOCC3)cc12 (stereo unspecified),n,47,n,n,x,n
COC(=O)c1c(-c2ccc(F)cc2)csc1NC(=O)c1ccco1,n,x,x,x,118,x
COc1ccc(C(=O)OCCN(C)C2CN(Cc3cn(Cc4ccccc4Cl)nn3)S(=O)(=O)C2)cc1OC (stereo unspecified),n,x,x,x,x,x
COCC1CCN(C(=O)c2ccc3oc(CCCc4ccccc4)nc3c2)C1 (stereo unspecified),n,46.0,n,n,n,n
C[C@@H]1CCCCO[C@@H](CN(C)C(=O)Nc2ccc3c(c2)OCO3)[C@H](C)CN([C@H](C)CO)C(=O)c2cc(NC(=O)Nc3ccc4c(c3)OCO4)ccc2O1,x,80,n,x,x,n
C=CCn1cccc(C(=O)Nc2ccc(SC)cc2)c1=O,n,54.9,n,n,n,n
Cc1nnc(C)c2c(C)n(C(c3ccccc3)c3ccccc3)c(C)c12,n,n,n,n,n,30.2
Cc1ccc(-c2ccnc3c(Cl)c(C)nn23)cc1,n,n,n,n,n,51.1
CC(C)(C)N1C(=O)c2ccc(C(=O)Nc3ccc(O)cc3)cc2C1=O,n,u,n,48,x,n
CCN(CC)c1ccc(/C=C2\SC(N)=NC2=O)cc1,n,48.7,n,n,n,n
Cc1ccc(C(=O)c2coc3ccc(O)c(Cl)c23)cc1,n,68,x,67,x,x
COc1cc(NC(=O)c2cc(C(C)C)on2)c(OC)cc1Cl,n,n,x,x,x,x
O=C(Nc1ccn(-c2ccccc2)n1)c1ccccc1Br,n,69.4,n,u,n,n
Cc1ccsc1C1NC(=O)c2c(sc3c2CCN(C)C3)N1 (stereo unspecified),n,n,n,n,n,n
CC1(C)CSC(=NCCc2ccccc2)N1C(=O)c1ccc(C#N)cc1,n,x,n,n,n,n
CCC(=O)c1ccc(N2CCN(C(=O)c3ccccc3F)CC2)c(F)c1,n,x,n,n,n,n
C[C@@H]1CN([C@H](C)CO)C(=O)c2cc(NC(=O)Nc3ccc4c(c3)OCO4)ccc2O[C@@H](C)CCCCO[C@@H]1CN(C)S(=O)(=O)c1cn(C)cn1,x,68.2,n,x,x,n
O=C(Cc1cccc2ccccc12)Nc1ccc2c(c1)C(=O)NC2=O,n,x,44,n,n,n
C[C@@H]1CN([C@@H](C)CO)C(=O)c2cc(NC(=O)C3CC3)ccc2O[C@H]1CN(C)S(=O)(=O)c1ccc(Cl)cc1,x,n,n,x,x,n
O=C(O)CSCc1nc2ccccc2[nH]1,n,n,43.6,n,n,n
Cc1ccc(S(=O)(=O)NC2=NCCCCC2)cc1,n,x,43.1,x,n,n
SMILES,SMARCA2 act,esBAF inh,FGF22 binding,Wnt bcat act,MITF TRPM1 HTS,MLL AF4-AF9 inh
C[C@@H]1CN([C@@H](C)CO)C(=O)Cc2cc(NC(=O)Nc3ccc4c(c3)OCO4)ccc2O[C@@H]1CN(C)Cc1ccc(C(=O)O)cc1,x,n,n,x,x,n
CCCC(=O)N1CCN(c2nc3ccccc3s2)CC1,n,n,n,n,96.5,n
CO[C@H]1CN(C)C(=O)c2cc(NC(=O)Nc3cc(F)ccc3F)ccc2OC[C@H](C)N(C(=O)c2ccccn2)C[C@@H]1C,x,n,x,x,x,n
CC(C)Cc1nnc(NC(=O)Nc2ccccc2)s1,n,53.3,n,38.3,96.3,n
CCCC(=O)N1CC2(C1)CN(C(=O)CC)[C@H](CO)c1c2c2ccc(OC)cc2n1C,x,x,n,x,x,n
COc1ccc(/C=C/CN2CCN(CC(C)C)C(CCO)C2)cc1 (stereo unspecified),n,x,44,n,n,n
S=c1[nH]nc(-c2ccncc2)n1/N=C/c1cn(-c2ccccc2)nc1-c1ccccc1,n,x,n,36.7,x,n
CN(c1ccccc1C(=O)N1CCN(c2cccc(Cl)c2)CC1)S(C)(=O)=O,n,n,x,x,n,x
